This note sets out measurements from PubChem BioAssay (EPA / NIEHS).

Details in all cases: mRNA level, 48 h; actives raise or lower the signal
Read-out in experiment [1]: ATP-citrate lyase (ACLY), ACLY (gene 47)
In words: LTEA_HepaRG_ACLY: Life Technologies and Expression Analysis (LTEA) Assay for ATP-citrate lyase (ACLY) using HepaRG (AID 2283466). The gist of the method: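 HepaRG, 48 h exposure, 8-pt half-log dilutions (top 100 uM), 0.5% DMSO. Readout: ACLY mRNA, TaqMan qRT-PCR, housekeeping-normalized (ACTB/GAPDH/POLR2A). Bidirectional curve fit vs DMSO.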

Read-out in experiment [2]: Alkaline Phosphatase, Placental (ALPP) gene, ALPP (gene 250)
The experiment is described as follows: LTEA_HepaRG_ALPP: Life Technologies and Expression Analysis (LTEA) Assay for Alkaline Phosphatase, Placental (ALPP) gene using HepaRG (AID 2283468).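 As to AC50: differentiated human HepaRG liver cells in serum-free induction medium.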 The gist of the method: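 Using human liver HepaRG cells, chemicals are tested in duplicate over 48 h at half-log concentrations topping at 100 uM; phenobarbital 1 mM serves as induction control. ALPP mRNA change by qRT-PCR, bidirectional fit against vehicle.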

Read-out in experiment [3]: Bcl-2 (BAD) gene, BAD (gene 572)
In words: LTEA_HepaRG_BAD: Life Technologies and Expression Analysis (LTEA) Assay for Bcl-2 (BAD) gene using HepaRG (AID 2283469). The gist of the method:
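BAD transcript change, measured by qRT-PCR against three housekeeping genes and fitted in both directions relative to 0.5% DMSO, after 48 h chemical treatment of human HepaRG liver cells at concentrations up to 100 uM.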

Read-out in experiment [4]: Bcl-2 (BAX) gene, BAX (gene 581)
In words: LTEA_HepaRG_BAX: Life Technologies and Expression Analysis (LTEA) Assay for Bcl-2 (BAX) gene using HepaRG (AID 2283470). The gist of the method: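 HepaRG (human liver), 48 h exposure, duplicate wells. 8-pt curve, half-log from 100 uM, 0.5% DMSO. BAX transcript by TaqMan qRT-PCR; ACTB/GAPDH/POLR2A normalization; gain or loss vs DMSO baseline.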

Read-out in experiment [5]: Alpha-fetoprotein (AFP) gene, AFP (gene 174)
In words: LTEA_HepaRG_AFP: Life Technologies and Expression Analysis (LTEA) Assay for Alpha-fetoprotein (AFP) gene using HepaRG (AID 2283472). The gist of the method: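 HepaRG, single lot; 48 h post-plating -> serum-free induction medium; cpd 8-pt, 100 uM top, half-log, 0.5% DMSO, duplicate, 48 h. RNA -> qRT-PCR AFP, norm ACTB/GAPDH/POLR2A. Bidirectional fit vs DMSO.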

Read-out in a further experiment: BCL2L11 (gene 10018)
In words: LTEA_HepaRG_BCL2L11: Life Technologies and Expression Analysis (LTEA) Assay for Bcl-2 (BCL2L11) gene using HepaRG (AID 2283473). The gist of the method: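 Human hepatic HepaRG cultures are treated 48 h with test chemicals (maximum 100 uM, 0.5% DMSO vehicle). Expression of BCL2L11 is measured by qRT-PCR against ACTB, GAPDH and POLR2A, with activity in either direction scored relative to vehicle.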

Read-out in experiment [6]: Apolipoprotein A-V (APOA5) gene, APOA5 (gene 116519)
The experiment is described as follows: LTEA_HepaRG_APOA5: Life Technologies and Expression Analysis (LTEA) Assay for Apolipoprotein A-V (APOA5) gene using HepaRG (AID 2283474). The gist of the method: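 Concentration-response of APOA5 expression in HepaRG: eight half-log doses to 100 uM, 48 h, qRT-PCR normalized to ACTB/GAPDH/POLR2A, bidirectional fitting with 0.5% DMSO as baseline.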

Read-out in experiment [7]: Apoptosis regulator Bcl-2 (Homo sapiens) (UniProt P10415)
In words: LTEA_HepaRG_BCL2: Life Technologies and Expression Analysis (LTEA) Assay for Bcl-2 gene using HepaRG (AID 2283475). The gist of the method:
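HepaRG, plated 48 h then switched to serum-free induction medium; dosed 48 h, 8 conc. (max 100 uM, half-log steps), duplicate, 0.5% DMSO. Lysis in RLT, RNA isolated, TaqMan qRT-PCR for BCL2; ACTB/GAPDH/POLR2A normalisation; bidirectional fit vs DMSO.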

Read-out in experiment [8]: Bcl-2 (BID) gene, BID (gene 637)
The experiment is described as follows: LTEA_HepaRG_BID: Life Technologies and Expression Analysis (LTEA) Assay for Bcl-2 (BID) gene using HepaRG (AID 2283476). The gist of the method: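 Transcript levels of BID, measured by qRT-PCR and normalized to three housekeeping genes, were fitted bidirectionally against DMSO controls. Cells were HepaRG, dosed 48 h at up to 100 uM.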

Read-out in a further experiment: Caspase-3 (Homo sapiens) (UniProt P42574)
In words: LTEA_HepaRG_CASP3: Life Technologies and Expression Analysis (LTEA) Assay for cysteine-aspartic acid protease (CASP3) using HepaRG (AID 2283477). The gist of the method: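 Transcript-level assay: CASP3 mRNA in human HepaRG after 48 h treatment, eight half-log concentrations from 100 uM in 0.5% DMSO, quantified by qRT-PCR.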

Read-out in experiment [9]: Cytochrome P450 (CYP24A1), CYP24A1 (gene 1591)
In words: LTEA_HepaRG_CYP24A1: Life Technologies and Expression Analysis (LTEA) Assay for Cytochrome P450 (CYP24A1) using HepaRG (AID 2283478). The gist of the method:
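Gene expression of CYP24A1 by TaqMan qRT-PCR in HepaRG after 48 h treatment, highest concentration 100 uM; activity fitted in both directions relative to DMSO vehicle.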

Read-out in experiment [10]: Cytochrome P450 (CYP1A2), CYP1A2 (gene 1544)
In words: LTEA_HepaRG_CYP1A2: Life Technologies and Expression Analysis (LTEA) Assay for Cytochrome P450 (CYP1A2) using HepaRG (AID 2283479). The gist of the method:
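In duplicate wells, HepaRG cultures maintained in 0.5% DMSO were treated 48 h across an 8-point, half-log series topping at 100 uM; phenobarbital (1 mM) served as induction control. Expression was read by qRT-PCR.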

Read-out in experiment [11]: cysteine-aspartic acid protease (CASP8), CASP8 (gene 841)
The experiment is described as follows: LTEA_HepaRG_CASP8: Life Technologies and Expression Analysis (LTEA) Assay for cysteine-aspartic acid protease (CASP8) using HepaRG (AID 2283480). The gist of the method: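 HepaRG, 48 h exposure, duplicate wells; 8 conc, half-log from 100 uM, 0.5% DMSO. Serum-free induction medium. CASP8 mRNA by TaqMan qRT-PCR, norm. ACTB/GAPDH/POLR2A; gain/loss fitted vs DMSO.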

Read-out in experiment [12]: Cytochrome P450 (CYP2B6), CYP2B6 (gene 1555)
In words: LTEA_HepaRG_CYP2B6: Life Technologies and Expression Analysis (LTEA) Assay for Cytochrome P450 (CYP2B6) using HepaRG (AID 2283481). The gist of the method: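 Human HepaRG, 48 h dosing, 0.5% DMSO vehicle, top dose 100 uM. CYP2B6 transcript by qRT-PCR, housekeeping-normalized, bidirectional curve fit.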

Read-out in experiment [13]: Cytochrome P450 2C19 (Homo sapiens) (UniProt P33261)
In words: LTEA_HepaRG_CYP2C19: Life Technologies and Expression Analysis (LTEA) Assay for CYP2C19 using HepaRG (AID 2283482). The gist of the method:
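Endpoint: CYP2C19 mRNA change, bidirectional fit vs 0.5% DMSO. Cells: HepaRG, 48 h exposure, eight-point series topping at 100 uM. Quantitation: qRT-PCR normalized to ACTB, GAPDH, POLR2A.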

Read-out in the next experiment: CYP2C8 (gene 1558)
The experiment is described as follows: LTEA_HepaRG_CYP2C8: Life Technologies and Expression Analysis (LTEA) Assay for CYP2C8 using HepaRG (AID 2283483). The gist of the method: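 CYP2C8 mRNA induction or loss, by qRT-PCR normalized to ACTB/GAPDH/POLR2A, is read in HepaRG cells after 48 h treatment. Concentrations run from 100 uM down in half-log dilutions, with 0.5% DMSO as vehicle and baseline.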

Read-out in the next experiment: CYP2C9 (gene 1559)
In words: LTEA_HepaRG_CYP2C9: Life Technologies and Expression Analysis (LTEA) Assay for CYP2C9 using HepaRG (AID 2283484). The gist of the method:
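Cells plated 48 h, switched to serum-free induction medium, then treated in duplicate for 48 h at eight concentrations (max 100 uM, 0.5% DMSO). RNA then analysed by qRT-PCR for CYP2C9; curves fitted in both directions relative to DMSO.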

Read-out in experiment [14]: adenosine kinase (ADK) gene, ADK (gene 132)
In words: LTEA_HepaRG_ADK: Life Technologies and Expression Analysis (LTEA) Assay for adenosine kinase (ADK) gene using HepaRG (AID 2283471). The gist of the method:
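Differentiated HepaRG cells dosed 48 h in serum-free induction medium, 0.5% DMSO vehicle, eight half-log concentrations from 100 uM, in duplicate. ADK mRNA by TaqMan qRT-PCR normalised to ACTB, GAPDH, POLR2A; bidirectional fit versus DMSO.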

Read-out in another experiment: CYP2E1 (gene 1571)
In words: LTEA_HepaRG_CYP2E1: Life Technologies and Expression Analysis (LTEA) Assay for CYP2E1 using HepaRG (AID 2283485). The gist of the method:
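Human liver line HepaRG, plated 48 h, then serum-free induction medium + chemical x 48 h; 8-pt CRC from 100 uM, half-log, 0.5% DMSO, n=2. Readout: CYP2E1 mRNA qRT-PCR vs ACTB/GAPDH/POLR2A; bidirectional fit vs DMSO.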

SMILES strings stand for the structures. Activity calls are given as the source filed them. The calls were made as follows: active = hit-call score of the fitted dose curve at least 0.9, where 1 is the maximum; inactive = score below 0.9.

Chain of Apoptosis regulator Bcl-2 (Homo sapiens) (P10415 whole entry, looked up): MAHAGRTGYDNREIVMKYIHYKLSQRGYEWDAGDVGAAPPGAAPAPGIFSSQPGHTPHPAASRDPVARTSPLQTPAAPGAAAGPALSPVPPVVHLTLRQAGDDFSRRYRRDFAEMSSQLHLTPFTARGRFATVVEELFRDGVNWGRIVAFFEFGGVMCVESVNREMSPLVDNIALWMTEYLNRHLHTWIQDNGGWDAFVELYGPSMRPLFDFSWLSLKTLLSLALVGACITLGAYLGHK
Chain of Cytochrome P450 2C19 (Homo sapiens) (P33261 whole entry, looked up): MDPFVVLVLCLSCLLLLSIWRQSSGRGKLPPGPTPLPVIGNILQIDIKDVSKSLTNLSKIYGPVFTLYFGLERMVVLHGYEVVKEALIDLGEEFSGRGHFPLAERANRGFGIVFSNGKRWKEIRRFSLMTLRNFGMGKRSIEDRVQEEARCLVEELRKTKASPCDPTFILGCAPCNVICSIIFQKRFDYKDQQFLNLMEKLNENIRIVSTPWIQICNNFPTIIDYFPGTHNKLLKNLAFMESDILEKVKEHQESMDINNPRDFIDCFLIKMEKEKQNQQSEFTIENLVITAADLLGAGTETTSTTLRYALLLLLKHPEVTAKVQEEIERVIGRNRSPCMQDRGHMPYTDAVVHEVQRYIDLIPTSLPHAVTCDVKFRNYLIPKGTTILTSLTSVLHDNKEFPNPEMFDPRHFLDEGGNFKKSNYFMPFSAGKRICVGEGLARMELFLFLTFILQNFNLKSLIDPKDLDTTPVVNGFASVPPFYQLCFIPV
Chain of Caspase-3 (Homo sapiens) (P42574 whole entry, looked up): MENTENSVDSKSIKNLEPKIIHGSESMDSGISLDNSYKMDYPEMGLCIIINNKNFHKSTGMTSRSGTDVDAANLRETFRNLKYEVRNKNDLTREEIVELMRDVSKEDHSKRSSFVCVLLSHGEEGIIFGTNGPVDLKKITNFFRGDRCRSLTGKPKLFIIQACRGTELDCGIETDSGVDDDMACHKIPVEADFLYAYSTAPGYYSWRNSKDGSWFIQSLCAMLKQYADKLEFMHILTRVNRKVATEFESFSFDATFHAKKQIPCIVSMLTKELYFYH

For `CCOC(N)=O`, the call (in experiment [1]; in experiment [2]; in experiment [3]; in experiment [4]; in experiment [5]; with BCL2L11 (gene 10018)) was inactive. Also, the result (in experiment [6]; in experiment [7]; in [8]; with Caspase-3 (Homo sapiens); in experiment [9]; in experiment [10]) was inactive. The call (in experiment [11]; in experiment [12]; in experiment [13]; with CYP2C8 (gene 1558); in the experiment with CYP2C9 (gene 1559)) was inactive.
As a reminder, the AC50 is the concentration giving half of the maximal activity seen. As for `O=C(O)c1cccc(C[C@@H]2COc3ccc(OCc4nc5cc(F)ccc5s4)cc3[C@@H]2O)c1`, the outcome (in experiment [1]; in experiment [3]; in [4]; in [14]; in the experiment with BCL2L11 (gene 10018); in experiment [7]) was inactive. Moreover, the call (in [8]; in the experiment with Caspase-3 (Homo sapiens); in experiment [9]; in [10]; in experiment [11]) was inactive. The AC50 was 80 µM (active) in [2]; 68.7 µM (active) in [5]; 81.1 µM (active) in [6]; 83.9 µM (active) in [13]; 84.2 µM (active) with CYP2C8 (gene 1558); 81.6 µM (active) with CYP2C9 (gene 1559). The AC50 with CYP2E1 (gene 1571) is 71.7 µM (active).
Consider `OC(Cn1cncn1)(Cn1cncn1)c1ccc(F)cc1F`, for which the molecule was classed as inactive (in [1]; in experiment [2]; in [3]; in experiment [4]; in experiment [5]; in the experiment with BCL2L11 (gene 10018)). Also, the call (in experiment [6]; in experiment [7]; in experiment [8]; with Caspase-3 (Homo sapiens); in experiment [9]; in [10]) was inactive. Also, the outcome (in [11]; in [13]; in the experiment with CYP2C8 (gene 1558); in the experiment with CYP2C9 (gene 1559)) was inactive. For the same molecule, the AC50 in [12] was 27.1 µM (active).
Turning to `Cc1nc(-c2ccccn2)ncc1C(=O)Nn1cc(C)c2cc(F)ccc21`, the call (in experiment [1]; in [3]; in experiment [4]; with BCL2L11 (gene 10018); in experiment [7]; in experiment [8]) was inactive. Further, the result (in the experiment with Caspase-3 (Homo sapiens); in [9]; in experiment [10]; in [11]; with CYP2C8 (gene 1558)) was inactive. The AC50 in experiment [2] was 82.3 µM (active); in experiment [5], 50 µM (active); in experiment [6], 80.6 µM (active); in experiment [13], 1.02 µM (active); in the experiment with CYP2C9 (gene 1559), 75.6 µM (active).
